Screening data (PubChem)
In the library only some 18% were active in any assay of this set; here they are far more common.
TGFb inhibitor – TGF-b pathway inhibition; HepG2 CAGA-GFP TGF-b/SMAD3 reporter, GFP fluorescence, 18 h; TGF-beta stimulated, 500 pg/mL final; Potency, µM (top dose mostly 46.1 µM), most hits filed as inhibitors; 1.2% of 410,000 active; AID 588855; also: nearly all actives have a fitted effect of over 65% in size
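HEPG2 CAGA-GFP cells (1000/well, DMEM with 1% FBS) were pre-incubated 2 h at 37 degrees C, given compound by pin tool, then stimulated with TGF-beta at 500 pg/mL final for 18 h before per-cell GFP fluorescence imaging.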
IL-1B inflam inh – inflammasome signaling inhibition, IL-1 beta readout; THP-1 LPS/ATP IL-1B secretion, AlphaLISA, 16 h; active compounds read low; activity change, % at 57.5 µM; 4.7% of 360,000 active; AID 743279; in the data active = activity change below about -50%; inconclusive = mostly about -30% to -49%
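Secreted IL-1B measured by AlphaLISA bead assay after 16 h compound exposure of THP-1 cells; compounds (final up to 57.5 uM) added 1 h before LPS (250 ng/mL) and ATP (1.25 mM) stimulation; lower signal means less secretion.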
TDP1 cell CPT – growth inhibition of DT40 Tdp1-/-;hTDP1 cells with camptothecin (screen for TDP1 inhibitors); chicken DT40 Tdp1-/-;hTDP1 cells + 20 nM CPT, ATP luminescence, 48 h; 12% of 420,000 active; Potency, µM (top dose mostly 46.2 µM), usual class: inhibitors; also: nearly all actives have a fitted effect of over 55% in size
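Cell growth measured by CellTiter-Glo luminescence after a minimum 48 h, 37 C compound exposure with 20 nM CPT in Tdp1-knockout DT40 cells stably expressing hTDP1, seeded 400/well; qHTS titration format.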
DT40 TDP1 no CPT – qHTS for Inhibitors of human tyrosyl-DNA phosphodiesterase 1 (TDP1): qHTS in cells in absence of CPT; DT40 Tdp1-/- hTDP1 cells, no CPT, ATP luminescence, 48 h; 15% of 420,000 active; Potency, µM (titrated, usually from 46.2 µM), actives largely listed as inhibitors; AID 686978, 2013; also: nearly all actives have a fitted effect of over 55% in size
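DT40 Tdp1-/-;hTDP1 cells, no CPT (DMSO vehicle only), 400 cells/well; compounds pin-transferred; ≥48 hr, 37 °C; CellTiter-Glo 30 min RT dark, luminescence read.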
HepG2 tox – kills HepG2 cells in TGF-b inhibitor counter-screen. HepG2 CAGA-GFP viability, ATP luminescence, 18 h. Potency, µM (highest dose often 46.1 µM), actives largely listed as cytotoxic. 0.76% of 410,000 active
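CellTiter-Glo luminescence gave cytotoxicity after 18 hours at 37 degrees C. The cells were HepG2 CAGA-GFP in 1% FBS DMEM, stimulated with 500 pg/mL TGF-beta after compound addition. %Activity was normalised to no-cell wells (complete cell-killing) and DMSO (no toxicity), and curves were fitted and classified.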
TDP1 block – inhibitors of human tyrosyl-DNA phosphodiesterase TDP1 | Q9NUW8 | recombinant TDP1, AlphaScreen DNA substrate cleavage | Potency, µM (titrated, usually from 130 µM), usual class: inhibitors | 0.28% of 350,000 active; also: nearly all actives have a fitted effect of over 40% in size
Target sequence (Q9NUW8 whole entry, looked up): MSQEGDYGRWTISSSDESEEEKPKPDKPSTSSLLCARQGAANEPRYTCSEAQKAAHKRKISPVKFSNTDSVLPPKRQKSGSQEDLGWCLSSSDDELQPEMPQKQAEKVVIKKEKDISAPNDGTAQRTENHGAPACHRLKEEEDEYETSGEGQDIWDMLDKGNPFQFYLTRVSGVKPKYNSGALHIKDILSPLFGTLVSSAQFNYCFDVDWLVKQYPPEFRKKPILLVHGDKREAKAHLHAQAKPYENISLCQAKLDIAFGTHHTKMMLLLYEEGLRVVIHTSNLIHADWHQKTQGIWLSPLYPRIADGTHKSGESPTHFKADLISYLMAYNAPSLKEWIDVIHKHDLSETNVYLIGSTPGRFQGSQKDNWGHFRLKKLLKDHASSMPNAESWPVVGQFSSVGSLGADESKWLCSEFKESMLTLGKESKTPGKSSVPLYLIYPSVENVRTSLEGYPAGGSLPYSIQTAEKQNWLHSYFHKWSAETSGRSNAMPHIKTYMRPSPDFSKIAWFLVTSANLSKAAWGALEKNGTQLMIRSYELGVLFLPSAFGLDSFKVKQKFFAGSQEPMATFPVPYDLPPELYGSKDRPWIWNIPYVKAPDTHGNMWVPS
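Tdp1 1 nM final; 15 min RT w/ cpd; substrate 15 nM, 5 min; beads 10 ug/ml, 10 min; AlphaScreen read. Neg ctrl: no enzyme.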
Hits are given with their value; 0 = inactive; ? = inconclusive; - = no result shown; [ ] = remark or other dose. Unless noted, calls follow the shape of the dose curve; as a rule, active = well fitted curve in the direction sought with a large enough effect; inconclusive = small, poorly fitted or top-dose-only effect, or another doubt; inactive = no such curve, though single readings can be large; an effect the other way counts as inactive or inconclusive.

SMILES	TGFb inhibitor	IL-1B inflam inh	TDP1 cell CPT	DT40 TDP1 no CPT	HepG2 tox	TDP1 block
CCCOc1ccc(NC(N)=O)cc1OCCC	0	0	0	0	0	0
COc1cccc(CNC(=O)CCC2CCCN(C/C=C/c3ccccc3OC)C2)c1 (stereo unspecified)	0	?	?	23µM	0	0
CCn1ccc2c(OCC(=O)Nc3ccc(C(C)=O)cc3)cccc2c1=O	0	-	?	9.2µM	0	0
CCc1nc2ccc(C(=O)Nc3ccc(OC)c(OC)c3)cn2c1N(C)C(=O)Cc1ccccc1	0	0	0	0	0	-
COc1cccc(-c2nc(NCC3CCCO3)c3ccccc3n2)c1O (stereo unspecified)	0	-84.0	?	?	0	0
COc1cc(CCC(=O)N2CCN(c3cccc(C)c3C)CC2)cc(OC)c1OC	0	0	11.6µM	10.3µM	0	-
Cc1ccc(C2=CC(=O)CC(C)(C)C2)cc1	0	0	0	0	0	0
O=c1cc(CSc2nnc(NC3CCCCC3)s2)nc2sccn12	0	0	0	0	0	0
O=C(C(=O)N1CCN(c2ccncc2)CC1)c1cccc(Br)c1	-	0	15µM	15µM	-	-
CCCCn1c(SCc2ccccc2C)nc2ccsc2c1=O	0	-	?	?	0	0
CCCc1cnc2c(c1SCc1ccc(C(F)(F)F)cc1)c(=O)n(C)c(=O)n2C	0	-	?	21µM	0	0
Cc1ccc(Cl)cc1NC(=O)c1sc(-n2nc(C)c(Cc3ccc4c(c3)OCO4)c2C)nc1C	0	-	?	2.9µM	0	0
O=C(Nc1ccc(-c2csc(Nc3cccc(C(F)(F)F)c3)n2)cc1)c1cc([N+](=O)[O-])cc(C(F)(F)F)c1	0	0	15µM	16µM	0	0
CCn1ccnc1CN(C)Cc1cn[nH]c1-c1ccc(OC)c(F)c1	0	0	0	?	0	-
COC(=O)c1ccc(Nc2c([N+](=O)[O-])c(=O)oc3ccccc23)cc1	0	-78	0	?	0	0
Cn1cc(C(=O)N/N=C/c2ccc3c(c2)OCO3)c2ccccc21	0	0	7.31µM	5.17µM	0	0
C=CCc1ccccc1OCC(=O)N/N=C/c1ccc(OC(C)=O)cc1OC(C)=O	0	0	5.8µM	6.5µM	0	0
CCOc1ccc(N2CC(O)(c3ccc(F)cc3)[N+]3=C2CCCC3)cc1 (stereo unspecified)	0	0	0	23µM	0	0
CC(C)Nc1ncnc2c1ncn2[C@H]1CN(Cc2ccccc2)C[C@@H](CO)O1	0	0	0	0	0	-
Cc1ccccc1S(=O)(=O)N1C[C@H]2CON(C)[C@H]2C[C@H]1c1cccc(Br)c1	0	0	0	?	0	-
CCN(Cc1nc2ccccc2c(=O)[nH]1)C(=O)c1cccc(OCc2c(C)noc2C)c1	?	0	?	16µM	0	0
O=C(Nc1ccccc1C(=O)OCc1cc(=O)n2c3c(sc2n1)CCCC3)c1ccc(F)cc1	?	-	0	?	0	0
COc1ccc(OC)c(NC(=O)CSc2nnc(CNC(=O)c3cccs3)o2)c1	0	0	0	0	0	0
O=c1ccc(=O)n(-c2ccccc2)[nH]1	0	0	16.4µM	?	0	0
CCc1ccccc1OCC(=O)Nc1cccc(S(=O)(=O)NCc2ccco2)c1	?	?	18.4µM	?	0	0
SMILES	TGFb inhibitor	IL-1B inflam inh	TDP1 cell CPT	DT40 TDP1 no CPT	HepG2 tox	TDP1 block
Cc1occc1C(=O)N/N=C/c1cccs1	0	0	0	0	0	0
COc1cccc(NC(=O)CN2C(=O)NC3(CCCC3)C2=O)c1	0	0	0	0	0	0
COC(=O)c1c(NC(=O)Cc2ccccc2)sc2c1CCN(C(C)C)C2	0	?	?	?	0	-
O=[N+]([O-])c1ccccc1C=NN1CCCCCC1	0	0	0	?	0	-
Cc1ccc(NC(=O)Cn2sc3nc(C)cc(C)c3c2=O)c(Cl)c1	0	0	2.9µM	2.9µM	0	-
CCc1cc(-c2cnnn2CCc2c[nH]c3ccccc23)ccc1-c1cn(CC(C)C)nn1	0	0	?	?	0	-
COc1ccc(N2C(=O)CC(Sc3nnnn3-c3ccc(F)cc3)C2=O)cc1 (stereo unspecified)	?	0	1.5µM	2.9µM	0	0
Cc1ccnc(-n2c(C)cc(/C=N/NC(=O)COc3cccc4cccnc34)c2C)c1	0	-54	0	0	0	0
O=c1c(-c2cc(-c3ccc(F)cc3)nc3c2COc2ccc(Cl)cc2-3)coc2ccc(F)cc12	0	-	0	0	0	0
COc1ccccc1OCC(=O)N/N=C/c1c(O)ccc2ccccc12	-	-	-	-	-	0
Cn1c(C(=O)NN)cc2cc(OCc3ccccc3)ccc21	0	0	0	0	0	-
Cc1ccnc(NC(=O)c2ccccc2NC(=O)C(C)(C)C)c1	0	0	18µM	16µM	0	0
COc1cccc(-c2nc(NC3CC3)c3ccccc3n2)c1	-	-	16µM	21µM	-	-
